Shown are actives, neighbours in structure and some others; about 3% of the full set was active somewhere.
IkB sig inh – IkB pathway inhibition in ABC-DLBCL cells | ABC-DLBCL IkBa-CBG/CBR dual luciferase ratio, 4 h; response scale: scaled: untreated 0%, proteasome inhibitor 100% | Potency, µM (top dose mostly 57.1 µM), for the others: at the top dose IkBa stabilization activation | 110,000 tested, 0.04% active | AID 445; active means well fitted curve in the direction sought with a large enough effect in the signal ratio, not every such curve was filed as active; inconclusive means small, poorly fitted or top-dose-only effect, or a change in a side signal; the % refers to the signal ratio;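 further: the direction sought is a rising ratio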
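Luminescence ratio of IκBα-fused green versus native red beetle luciferase in OCI-Ly3 cells, 4 h post-doxycycline with compound; red signal alone, scaled from basal (0%) to zero light (-100%), flagged nonspecific or cytotoxic effects.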
p53ts 39C tox – p53ts cell cytotoxicity, nonpermissive temperature; H1299-p53A138V viability at 39C, ATP luminescence, 24 h; AID 902; Potency, µM (highest dose often 46.1 µM), for the others: at the top dose activity change, negative = cell killing, usual class: cytotoxic; 130,000 tested, 1.5% active; further: on the % scale 0 is the no-effect control and ±100 the full control effect; nearly all actives have a fitted effect of over 55% in size
p53ts 32C kill – kills p53ts cells at the permissive temperature; H1299-p53A138V at 32C, ATP luminescence viability, 24 h; Potency, µM (series often up to 46.1 µM), inactives show at the highest dose activity change, negative = cytotoxicity, usual class: cytotoxic; 130,000 tested, 0.93% active; AID 924;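 further: 0% = DMSO and -100% = full killing by reference compound; nearly all actives have a fitted effect of over 55% in size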
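Cells: H1299 p53ts (A138V), 600/well, pre-incubated 16–30 h at 37C. Cpd up to 46 uM, 24 h, 32C. Readout: ATPlite luminescence, 20 min RT. Normalization: DMSO vs tamoxifen 100 uM. AC50 by Hill equation.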
CRE Fsk mod – modulators of forskolin-stimulated CRE signaling in CHO cells; Potency, µM (highest dose often 38.2 µM), for the others: at the top dose activity change, negative = inhibition, most hits filed as activators; 71,000 tested, 2.5% active; AID 662; CHO CRE-bla reporter (cAMP response element driving beta-lactamase), forskolin EC10, beta-lactamase ratio; active means well fitted activation curve with a large enough effect in the signal ratio, with a control signal flat, not every such curve was filed as active; inconclusive means small, poorly fitted or top-dose-only effect, or effect the other way, or a change in a side signal; the % refers to the signal ratio; further: % of control where 0% means no effect
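CRE-bla CHO reporter cells treated with compound titration plus EC10 NKH 477 (water-soluble forskolin), incubated 3 h at 37 °C; CCF4 loading 2 h at room temperature, 460/530 nm emission ratio read, AC50 values derived for positive or negative modulators.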
Imprint erasure – genomic imprint erasure induction; mouse ES Peg3-LacZ reporter, beta-gal luminescence, 40 h; Potency, µM (titrated, usually from 60.7 µM), without a hit: at the top dose activity change, positive = activation, hits mostly activators; 110,000 tested, 0.02% active; AID 1948
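Readout: BetaGlo luminescence (5 min, room temp) for LacZ from the normally silent maternal Peg3 allele in female Peg3LacZ-Neo ES cells. Cells 300/well, 40 h, 37C, 5% CO2. Data normalized per plate to negative controls.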
* marks the source's active call; other numbers are inactive results; [ ] = dose if it differs, or a comment. Unless noted, the call rests on the fitted dose curve; in most records, active means well fitted curve in the direction sought with a large enough effect; inconclusive means small, poorly fitted or top-dose-only effect, or another doubt; inactive means no such curve, though single readings can be large; an effect the other way counts as inactive or inconclusive. Potency means the concentration at half of the fitted maximal effect.

Results for CCN1CCC(N(Cc2ccc3c(c2)OCO3)C(=O)Nc2cc(Cl)ccc2C(=O)OC)CC1 ?
p53ts 32C kill: -29%

Results for CC(C)COC(=O)n1c(SCC(=O)N(C)C)nc2ccccc21 ?
IkB sig inh: inconclusive; p53ts 39C tox: -8%; p53ts 32C kill: -3%; CRE Fsk mod: 13µM*; Imprint erasure: -20%

How did CCc1ccc2c(c1)c(=O)c(S(=O)(=O)c1ccc(Cl)cc1)cn2CC do in these assays?
IkB sig inh: inconclusive; p53ts 39C tox: -13%; p53ts 32C kill: -1%; Imprint erasure: -4%[10.9 µM]

What do the screens show for `Cc1nc(NC(=O)c2ccc(Br)s2)sc1C(=O)N(C)C`?
IkB sig inh: -1%; p53ts 39C tox: inconclusive; p53ts 32C kill: 13µM*; CRE Fsk mod: inconclusive; Imprint erasure: -48%

What do the screens show for `COc1ccc(NC(=O)c2oc3ccccc3c2NC(=O)c2cc(=O)c3ccccc3o2)cc1`?
IkB sig inh: 9%; p53ts 39C tox: 21%; p53ts 32C kill: 0%; Imprint erasure: -7%[10.9 µM]

What do the screens show for `COc1ccc(-c2nn(C)c3sc(C(=O)N4CCOCC4)cc23)cc1OC`?
IkB sig inh: 3%; p53ts 39C tox: -8%; p53ts 32C kill: 8%; CRE Fsk mod: 10µM*; Imprint erasure: -19%

What do the screens show for `CCOC(=O)c1[nH]c(COC(=O)CCCOc2ccccc2)c(C(=O)OCC)c1C`?
IkB sig inh: 1%; p53ts 39C tox: -2%; p53ts 32C kill: 0%; CRE Fsk mod: 13µM*; Imprint erasure: -13%

Results for C=CCN1CCc2c(cc(O)c(O)c2Br)[C@H](c2ccccc2)C1 ?
IkB sig inh: 5%; p53ts 39C tox: -13%; p53ts 32C kill: -11%; CRE Fsk mod: -7%

What do the screens show for `Nc1ccc2nc(-c3ccc(O)cc3)sc2c1`?
IkB sig inh: inconclusive; p53ts 39C tox: 0.63µM*; p53ts 32C kill: 0.63µM*; Imprint erasure: -79%[10.9 µM]

How did Cc1cccc(Cn2c(N(C)Cc3ccccc3)nc3c2c(=O)[nH]c(=O)n3C)c1 do in these assays?
IkB sig inh: 5%; p53ts 39C tox: 5µM*; p53ts 32C kill: 6.3µM*; CRE Fsk mod: 13µM*; Imprint erasure: -46%

How did Cc1ccc(C(=O)Nc2nc3ccccc3c(=O)s2)cc1 do in these assays?
IkB sig inh: inconclusive; p53ts 39C tox: 16µM*; p53ts 32C kill: 13µM*; CRE Fsk mod: -3%

What do the screens show for `COCCCNc1ncnc2c1cnn2-c1ccc(F)cc1`?
IkB sig inh: -2%; p53ts 39C tox: 10µM*; p53ts 32C kill: inconclusive; Imprint erasure: -15%[10.9 µM]

How did COc1ccc(NC(=O)CSc2nnc(NC(=O)NC3CCCCC3)s2)cc1OC do in these assays?
IkB sig inh: inconclusive; p53ts 39C tox: 7.9µM*; p53ts 32C kill: 10µM*; Imprint erasure: -8%[10.9 µM]

How did CN(c1nnc(NC(=O)Nc2ccccc2C(F)(F)F)s1)C1CCCCC1 do in these assays?
IkB sig inh: -2%; p53ts 39C tox: 9%; p53ts 32C kill: -3%; Imprint erasure: -7%[10.9 µM]

Results for c1ccc(-c2noc(-c3ccncc3)n2)nc1 ?
IkB sig inh: 1%; p53ts 39C tox: inconclusive; p53ts 32C kill: inconclusive; CRE Fsk mod: inconclusive; Imprint erasure: -92%

Results for O=C(Cn1cc(SCc2ccc(C(F)(F)F)cc2)c2ccccc21)N1CCCCC1 ?
IkB sig inh: inconclusive; p53ts 39C tox: -17%; p53ts 32C kill: -19%; Imprint erasure: -16%[10.9 µM]

Results for COc1cc(-c2nc3oc4ccccc4c(=O)c3c(=O)n2Cc2ccco2)cc(OC)c1OC ?
IkB sig inh: inconclusive; p53ts 39C tox: -14%; p53ts 32C kill: -23%; CRE Fsk mod: 2.5µM*; Imprint erasure: -17%

Results for CCOC(=O)N1CCC(Nc2c(OCC)c(=O)c2=O)CC1 ?
IkB sig inh: 5%; p53ts 39C tox: 0%; p53ts 32C kill: 0%; CRE Fsk mod: 4%; Imprint erasure: -7%

What do the screens show for `COc1ccccc1CNC(=O)Cc1c(C)c2c(cc(C)c3c(C)c(C)oc32)oc1=O`?
IkB sig inh: 1%; p53ts 39C tox: -11%; p53ts 32C kill: 6%; Imprint erasure: -14%[10.9 µM]

How did COc1cccc(C2CC(C(F)(F)F)n3ncc(C(=O)NCC4CCCO4)c3N2)c1 (centres undefined) do in these assays?
IkB sig inh: 0%; p53ts 39C tox: -6%; p53ts 32C kill: 3%; CRE Fsk mod: -4%; Imprint erasure: -1%

What do the screens show for `C/C=C/Cn1c(N(C)Cc2ccccc2)nc2c1c(=O)[nH]c(=O)n2C`?
IkB sig inh: -1%; p53ts 39C tox: -7%; p53ts 32C kill: 6%; CRE Fsk mod: 10µM*; Imprint erasure: -5%

How did CCN1Cc2cccc(C(=O)Nc3ccc(F)cc3)c2C1=O do in these assays?
IkB sig inh: 0%; p53ts 39C tox: -4%; p53ts 32C kill: 8%; Imprint erasure: 7%[10.9 µM]

Results for COc1ccc(OC)c(NC(=O)c2cnn(-c3ccc(C)cc3)c2C2CCNCC2)c1 ?
IkB sig inh: 3%; p53ts 39C tox: -1%; p53ts 32C kill: 5%; Imprint erasure: -10%[10.9 µM]

How did Oc1ccc(NCc2ccc(OCc3ccccc3Cl)cc2)cc1 do in these assays?
IkB sig inh: inconclusive; p53ts 39C tox: 10µM*; p53ts 32C kill: inconclusive; Imprint erasure: -65%[10.9 µM]

Results for Cc1ccc(Nc2sc(C(=O)c3ccccc3)c(N)c2S(=O)(=O)c2ccccc2)c(C)c1 ?
IkB sig inh: -1%; p53ts 39C tox: -1%; p53ts 32C kill: 15%; Imprint erasure: -5%[10.9 µM]

Results for O=C1C=C(N2CCN(c3ccccn3)CC2)C(=O)c2c(O)ccc(O)c21 ?
IkB sig inh: 5µM*; p53ts 39C tox: -20%[9.22 µM]; p53ts 32C kill: -13%[9.22 µM]; CRE Fsk mod: 3.2µM*; Imprint erasure: -22%[10.9 µM]

Results for CCS(=O)(=O)N1CCCc2cc(C(=O)Nc3cc([N+](=O)[O-])ccc3C)ccc21 ?
IkB sig inh: 2%; p53ts 39C tox: -25%; p53ts 32C kill: -29%; Imprint erasure: -18%[10.9 µM]

What do the screens show for `COc1nnc(-c2ccc(N3CCOCC3)c(NC(C)=O)c2)c2ccccc12`?
IkB sig inh: 2%; p53ts 39C tox: 10%; p53ts 32C kill: 7%; CRE Fsk mod: inconclusive; Imprint erasure: -15%

How did CCOC(=O)c1c(-c2ccccc2)csc1NC(=O)c1nn(CC)cc1Br do in these assays?
IkB sig inh: inconclusive; p53ts 39C tox: 1%; p53ts 32C kill: 17%; CRE Fsk mod: 2.5µM*; Imprint erasure: -15%

Results for C=CCNc1oc(-c2cccc3ccccc23)nc1C#N ?
IkB sig inh: -2%; p53ts 39C tox: -10%; p53ts 32C kill: 0%; CRE Fsk mod: 13µM*; Imprint erasure: -14%
